Holding throughout (assay): DAPPL (digital affinity profiling via proximity ligation, sequencing); 10 mM Tris-HCl pH 7.5, 50 mM NaCl, 1 mM DTT, 4% glycerol, room temperature, 30 min; GST-TFs on glutathione beads, 16-mer random dsDNA library, 0.1% formaldehyde crosslink after washing; high values mean tight binding
What all share (details): protein: recombinant; tags: N-terminal GST; dsDNA, one strand shown

Experiment [1] addresses T1, ERF (Homo sapiens, UniProt P50548 1-548).
T1 sequence: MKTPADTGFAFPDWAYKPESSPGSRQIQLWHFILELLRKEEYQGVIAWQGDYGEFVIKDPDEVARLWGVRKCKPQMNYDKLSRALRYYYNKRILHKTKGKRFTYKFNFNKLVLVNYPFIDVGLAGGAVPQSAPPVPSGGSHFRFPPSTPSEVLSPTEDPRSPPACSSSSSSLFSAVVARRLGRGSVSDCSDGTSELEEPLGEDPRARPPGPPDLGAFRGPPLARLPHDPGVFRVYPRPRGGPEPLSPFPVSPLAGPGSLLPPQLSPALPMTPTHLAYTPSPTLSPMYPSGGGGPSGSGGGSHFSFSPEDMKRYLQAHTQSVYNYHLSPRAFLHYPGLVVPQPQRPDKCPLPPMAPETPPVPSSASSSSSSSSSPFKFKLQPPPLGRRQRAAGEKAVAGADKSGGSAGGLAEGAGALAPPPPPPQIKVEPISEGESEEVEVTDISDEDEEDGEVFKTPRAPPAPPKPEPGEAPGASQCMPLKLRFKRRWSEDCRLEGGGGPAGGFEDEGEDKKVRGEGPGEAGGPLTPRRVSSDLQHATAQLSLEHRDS
A digest of the protocol:
(§1)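 Each value of binding signal is a hexamer's read frequency for a factor divided by the same hexamer's frequency in the tag-only sample. Barcoded, bead-captured GST fusions of human transcription factors made in yeast were pooled with that sample and incubated with 200 nmole of a random double-stranded 16-mer DNA library in Tris/NaCl/DTT/glycerol buffer at room temperature for 30 min. Washing, 0.1% formaldehyde crosslinking, proximity ligation, PCR and Illumina NextSeq500 sequencing followed.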

The target of experiment [2] is T2, ETV3L (Homo sapiens, UniProt Q6ZN32 1-361).
T2 sequence: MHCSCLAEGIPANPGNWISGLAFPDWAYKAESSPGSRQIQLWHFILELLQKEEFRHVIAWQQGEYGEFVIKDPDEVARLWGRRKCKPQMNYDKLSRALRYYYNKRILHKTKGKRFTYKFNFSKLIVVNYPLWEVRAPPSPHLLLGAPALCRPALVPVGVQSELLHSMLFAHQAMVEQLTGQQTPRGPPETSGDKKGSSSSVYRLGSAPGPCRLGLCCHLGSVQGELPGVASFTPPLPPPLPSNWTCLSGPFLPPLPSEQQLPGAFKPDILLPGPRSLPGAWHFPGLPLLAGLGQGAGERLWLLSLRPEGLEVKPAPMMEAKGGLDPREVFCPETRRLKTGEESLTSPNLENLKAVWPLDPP
A digest of the protocol: as §1

The target in experiment [3] is T3, ETS2 (Homo sapiens, UniProt P15036 1-469).
T3 sequence: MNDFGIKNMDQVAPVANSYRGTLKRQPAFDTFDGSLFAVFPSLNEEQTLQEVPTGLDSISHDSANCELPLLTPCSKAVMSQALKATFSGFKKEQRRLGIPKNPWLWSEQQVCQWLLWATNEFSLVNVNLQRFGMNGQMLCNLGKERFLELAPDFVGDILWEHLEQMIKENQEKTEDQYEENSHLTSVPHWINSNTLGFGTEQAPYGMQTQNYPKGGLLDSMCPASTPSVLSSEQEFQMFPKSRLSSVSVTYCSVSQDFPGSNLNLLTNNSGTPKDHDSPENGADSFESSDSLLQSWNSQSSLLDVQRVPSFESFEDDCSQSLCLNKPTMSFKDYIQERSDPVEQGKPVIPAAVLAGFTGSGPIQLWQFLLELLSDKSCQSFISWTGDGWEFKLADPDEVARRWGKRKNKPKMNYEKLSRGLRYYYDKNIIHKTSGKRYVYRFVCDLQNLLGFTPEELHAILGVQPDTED
A digest of the protocol:
as §1

Experiment [4] concerns the target T4, SPDEF (Homo sapiens, UniProt O95238 1-335).
T4 sequence: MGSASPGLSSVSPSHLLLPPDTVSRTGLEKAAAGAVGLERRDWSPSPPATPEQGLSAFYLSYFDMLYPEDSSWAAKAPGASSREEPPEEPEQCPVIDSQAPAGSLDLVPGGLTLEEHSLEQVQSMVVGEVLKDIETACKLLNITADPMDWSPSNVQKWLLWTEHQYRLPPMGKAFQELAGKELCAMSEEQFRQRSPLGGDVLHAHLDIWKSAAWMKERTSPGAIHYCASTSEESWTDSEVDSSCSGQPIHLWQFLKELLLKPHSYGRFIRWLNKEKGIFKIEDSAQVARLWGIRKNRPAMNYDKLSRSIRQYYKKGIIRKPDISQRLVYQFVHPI
The gist of the method:
as §1

The target of experiment [5] is T5, ETV7 (Homo sapiens, UniProt Q9Y603 1-341).
T5 sequence: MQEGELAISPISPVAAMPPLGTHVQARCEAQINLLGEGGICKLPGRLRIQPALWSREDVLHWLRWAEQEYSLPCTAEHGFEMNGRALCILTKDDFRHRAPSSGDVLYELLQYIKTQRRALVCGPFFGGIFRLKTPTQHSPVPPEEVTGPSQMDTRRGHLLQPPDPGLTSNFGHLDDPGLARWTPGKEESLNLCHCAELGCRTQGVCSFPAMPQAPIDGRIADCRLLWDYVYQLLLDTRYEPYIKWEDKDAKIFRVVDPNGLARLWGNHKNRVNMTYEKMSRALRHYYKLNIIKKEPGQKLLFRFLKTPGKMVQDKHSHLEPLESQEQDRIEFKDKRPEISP
The gist of the method: as §1

Experiment [6] concerns the target T6, ETV3 (Homo sapiens, UniProt P41162-2 1-143).
T6 sequence: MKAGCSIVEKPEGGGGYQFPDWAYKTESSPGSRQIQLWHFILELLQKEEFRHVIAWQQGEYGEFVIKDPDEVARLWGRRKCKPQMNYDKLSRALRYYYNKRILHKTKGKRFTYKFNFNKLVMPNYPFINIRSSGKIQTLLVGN
The gist of the method: as §1

Experiment [7] has as its target ETV6 (Homo sapiens, UniProt P41212 1-452). A digest of the protocol:
as §1

The values that follow come from PMC7862700, “An all-to-all approach to the identification of sequence-specific readers for epigenetic DNA modifications on cytosine”.

ETV6, sequence (P41212 whole entry): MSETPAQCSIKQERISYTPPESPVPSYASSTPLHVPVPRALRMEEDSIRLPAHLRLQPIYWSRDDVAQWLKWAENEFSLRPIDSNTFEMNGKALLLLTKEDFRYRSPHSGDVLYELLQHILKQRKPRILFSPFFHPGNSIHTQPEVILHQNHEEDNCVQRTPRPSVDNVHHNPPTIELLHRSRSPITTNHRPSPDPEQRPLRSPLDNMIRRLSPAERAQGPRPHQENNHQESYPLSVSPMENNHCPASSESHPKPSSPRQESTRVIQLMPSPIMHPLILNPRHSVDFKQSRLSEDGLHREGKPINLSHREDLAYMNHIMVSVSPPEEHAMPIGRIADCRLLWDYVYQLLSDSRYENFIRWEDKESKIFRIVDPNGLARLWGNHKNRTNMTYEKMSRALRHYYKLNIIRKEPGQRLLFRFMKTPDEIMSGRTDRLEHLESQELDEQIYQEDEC

Consider TACTGA, for which the binding signal was 1.17 fold enrichment (6-mer frequency, TF over GST control) in experiment [1]; 1.13 fold enrichment (6-mer frequency, TF over GST control) in experiment [2]; 1.1 fold enrichment (6-mer frequency, TF over GST control) in experiment [3]; 1.14 fold enrichment (6-mer frequency, TF over GST control) in experiment [4]; 1.01 fold enrichment (6-mer frequency, TF over GST control) in experiment [5]; 1.11 fold enrichment (6-mer frequency, TF over GST control) in experiment [6].

Turning to ATCAAT, the binding signal in experiment [1] was 1.15 fold enrichment (6-mer frequency, TF over GST control); in experiment [2], 1.03 fold enrichment (6-mer frequency, TF over GST control); in experiment [3], 1.05 fold enrichment (6-mer frequency, TF over GST control); in experiment [4], 1.03 fold enrichment (6-mer frequency, TF over GST control); in experiment [5] it was 1.12 fold enrichment (6-mer frequency, TF over GST control); in experiment [6], 1.14 fold enrichment (6-mer frequency, TF over GST control). For the same sequence, the binding signal in experiment [7] is 1.07 fold enrichment (6-mer frequency, TF over GST control).

TTGGGC: the binding signal was 1.12 fold enrichment (6-mer frequency, TF over GST control) in experiment [1]; 1.22 fold enrichment (6-mer frequency, TF over GST control) in experiment [2]; 1.12 fold enrichment (6-mer frequency, TF over GST control) in experiment [3]; 1 fold enrichment (6-mer frequency, TF over GST control) in experiment [4]; 1.09 fold enrichment (6-mer frequency, TF over GST control) in experiment [5]; 1.04 fold enrichment (6-mer frequency, TF over GST control) in experiment [6]. Also, the binding signal in experiment [7] was 1.11 fold enrichment (6-mer frequency, TF over GST control).

As to CTGAGC, the binding signal in experiment [1] is 1.06 fold enrichment (6-mer frequency, TF over GST control); in experiment [2], 1.14 fold enrichment (6-mer frequency, TF over GST control); in experiment [3] it was 1.15 fold enrichment (6-mer frequency, TF over GST control); in experiment [4], 1.16 fold enrichment (6-mer frequency, TF over GST control); in experiment [5] it was 1.16 fold enrichment (6-mer frequency, TF over GST control); in experiment [6] it was 1.01 fold enrichment (6-mer frequency, TF over GST control). Besides, the binding signal in experiment [7] was 1.16 fold enrichment (6-mer frequency, TF over GST control).

On to GGCCTC, for which the binding signal in experiment [1] was 1.12 fold enrichment (6-mer frequency, TF over GST control); in experiment [2], 1.12 fold enrichment (6-mer frequency, TF over GST control); in experiment [3] it was 1.09 fold enrichment (6-mer frequency, TF over GST control); in experiment [4], 1.08 fold enrichment (6-mer frequency, TF over GST control); in experiment [5] it was 1.05 fold enrichment (6-mer frequency, TF over GST control); in experiment [6], 1.1 fold enrichment (6-mer frequency, TF over GST control). The binding signal in experiment [7] is 1.09 fold enrichment (6-mer frequency, TF over GST control).

On to ACAGAT, for which the binding signal is 1.06 fold enrichment (6-mer frequency, TF over GST control) in experiment [1]; 1.01 fold enrichment (6-mer frequency, TF over GST control) in experiment [2]; 1.03 fold enrichment (6-mer frequency, TF over GST control) in experiment [3]; 1.05 fold enrichment (6-mer frequency, TF over GST control) in experiment [4]; 1.12 fold enrichment (6-mer frequency, TF over GST control) in experiment [5]; 1.02 fold enrichment (6-mer frequency, TF over GST control) in experiment [6].

Regarding AGCTAA, the binding signal in experiment [1] is 1.1 fold enrichment (6-mer frequency, TF over GST control); in experiment [2], 1.05 fold enrichment (6-mer frequency, TF over GST control); in experiment [3], 1.15 fold enrichment (6-mer frequency, TF over GST control); in experiment [4] it was 1.02 fold enrichment (6-mer frequency, TF over GST control); in experiment [5], 1.1 fold enrichment (6-mer frequency, TF over GST control); in experiment [6], 1.1 fold enrichment (6-mer frequency, TF over GST control).

Regarding CAATAG, the binding signal in experiment [1] was 1.21 fold enrichment (6-mer frequency, TF over GST control); in experiment [2] it was 1.02 fold enrichment (6-mer frequency, TF over GST control); in experiment [3] it was 1.08 fold enrichment (6-mer frequency, TF over GST control); in experiment [4], 1.08 fold enrichment (6-mer frequency, TF over GST control); in experiment [5], 1.11 fold enrichment (6-mer frequency, TF over GST control); in experiment [6], 1.09 fold enrichment (6-mer frequency, TF over GST control). In addition, the binding signal in experiment [7] was 1.12 fold enrichment (6-mer frequency, TF over GST control).
